Each structure is given as a SMILES string. Screen size: about 25,000 compounds; about 970 (3.9%) were called active. Not shown: some 8% with an inconclusive outcome. How the calls were made is not given here. The full list was thinned out, with actives kept by preference.

Experiment in all cases: Primary Screen for Target Class Profiling of Small Molecule Inhibitors of Methyltransferases
The target of test [1] is Catechol O-methyltransferase (Homo sapiens) (UniProt P21964). The settings on record: purified enzyme, MTase-Glo SAH luminescence; activity change, negative = inhibition: at 40 µM, stronger effect = lower value; outcome: 40 uM. From the text: (§1) PI: Matthew D. Hall Ph.D. and Quinlin M. Hanson Ph.D.
Catechol O-methyltransferase (Homo sapiens), sequence (P21964 whole entry, looked up): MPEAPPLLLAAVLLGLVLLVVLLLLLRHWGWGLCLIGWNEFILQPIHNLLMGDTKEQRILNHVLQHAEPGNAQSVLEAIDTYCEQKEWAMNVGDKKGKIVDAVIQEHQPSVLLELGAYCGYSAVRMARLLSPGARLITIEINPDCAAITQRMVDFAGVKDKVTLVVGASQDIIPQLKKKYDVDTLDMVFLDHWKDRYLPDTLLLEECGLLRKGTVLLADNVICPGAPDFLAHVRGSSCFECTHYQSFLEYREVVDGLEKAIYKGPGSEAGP
(§2) National Center for Advancing Translational Sciences (NCATS)
(§3) National Institute of Health (NIH), Rockville, MD
(§4) Target class profiling (TCP) is a chemical biology approach amenable to investigating understudied biological targets. TCP is achieved by developing a generalizable assay platform and applying it to screen a curated set of compound libraries against representative members of a target class. Small molecule methyltransferases (SMMTase) are a subclass of methyltransferase that act on metabolites to modulate signaling pathways, metabolize xenobiotics, or balance the available methyl pool. We screened four curated libraries totaling 27,574 unique compounds against the SMMTases nicotinamide N-methyltransferase (NNMT), phenylethanolamine N-methyltransferase (PNMT), histamine N-methyltransferase (HNMT), glycine N-methyltransferase (GNMT), catechol O-methyltransferase (COMT), and guanidinoacetate N-methyltransferase (GAMT). The data generated by this TCP can be leveraged for informed tool molecule development. For example, in the associated publication we identified a chemotype of HNMT-selective inhibitors. Additionally, we identified a putative SMMTase-selective inhibitor with potential as a tool molecule for studying broader methyltransferase biology.
(§5) High-through put screening assays were developed at the National Center for Advancing Translational Science (NCATS) for the enzymes NNMT, PNMT, HNMT, GNMT, COMT, and GAMT. Enzymatic activity was measured as a function of SAM cofactor conversion using the MTase Glo kit (Promega) for all enzymes. All assays were performed in 1536-well format with substrates and SAM concentrations at KM values. Enzyme concentration and assay timing were optimized for 10-20% SAM conversion. Initial screening of 27,574 compounds was done as single-point assays using the highest compound concentration (40 uM). […] These compounds were replated in 11-point dose response and assayed against NNMT, PNMT, HNMT, GNMT, COMT, GAMT, and a counter-assay. The IC50 and efficacy (maximal response) values were determined for each dose-response curve. These values are also accounted for in the area under the curve (AUC) values.
(§6) PROTOCOL TABLE (as described by Inglese J, Shamu CE and Guy RK. 2007)
(§7) SEQUENCE No. (e.g., 1, 2, 3, etc.); […] (e.g., Cells, Incubation, Reagent, etc.); VALUE; DESCRIPTION.
(§8) 1; Reagent; 2 uL; SMMTase Enzyme (2x) in reaction buffer, columns 1- 48.
(§9) 2; Reagent; 1 uL; SAM (4x) in reaction buffer, columns 1-48.
(§10) 3; Controls; 23 nL; DMSO in column 4; sinefungin in DMSO (0 uM - 40 uM) in 7-point 1:2 dilution series (n = 2) in column 2.
(§11) 4; Compounds; 23 nL; Columns 5-48.
(§12) 5; Reagent; 1 uL; Substrate (4x) in reaction buffer, columns 2-48.
(§13) 6; Time; 20-30 min; Incubation.
(§14) 7; Reagent; 1 uL; MTase-Glo reagent (5X), columns 1-48.
(§15) 8; Time; 30 min; Incubation.
(§16) 9; Reagent; 5 uL; MTase-Glo Detection reagent, columns 1-48.
(§17) 10; Time; 30 min; Incubation, luminescence evolution.
(§18) 11; Detection; Luminescence; ViewLux uHTS Microplate Imager (PerkinElmer).
(§19) NOTES (numbers refer to Sequence numbers above)
(§20) 1, 2, 5. White Medium Binding Greiner 1536-well plates (Cat #789175-F, Greiner Bio-One, Monroe, NC); Reaction buffer: 50 mM Tris, pH 8.0, 3 mM MgCl2, 1 mM EDTA, 50 mM NaCl, 1 mM DTT, and 0.1 mg/mL BSA. Evaporation was prevented by covering assay plates with metal lids containing holes to allow gas diffusion.
(§21) 1. Six SMMTase were profiled: HNMT, GNMT, PNMT, COMT, NNMT, GAMT
(§22) 5. The corresponding substrate was used for each enzyme: HNMT - 5.3 uM Histamine; GNMT - >500 uM Glycine; PNMT - 16.2 uM Norephinephrine; COMT - 13.7 uM Norephinephrine; NNMT - 3.8 uM Nicotinamide; GAMT - 2.5 uM Guanidinoacetate.6, 8, 10. Room temperature
(§23) 6. Final reaction conditions: 10 nM COMT, 5 uM SAM, 15 uM norepinephrine, 50 mM Tris, pH 8.0, 3 mM MgCl2, 1 mM EDTA, 50 mM NaCl, 1 mM DTT, and 0.1 mg/mL BSA; refer to tables 2 and S1 for specific timing.
8. […]

Test [2] concerns the target Glycine N-methyltransferase (Homo sapiens) (UniProt Q14749). The settings on record: purified enzyme, MTase-Glo SAH luminescence; measured here: GNMT inhibition; at 40 µM; stronger effect = lower value.
Source text: as §1, §2, §3, §4, §5, §6, §7, §8, §9, §10, §11, §12, §13, §14, §15, §16, §17, §18, §19, §20, §21, §22, §23
8. […]

Test [3] deals with Guanidinoacetate N-methyltransferase (Homo sapiens) (UniProt Q14353). The settings on record: purified enzyme, MTase-Glo SAH luminescence; measured here: GAMT inhibition; at 40 µM; stronger effect = lower value.
Source text: as §1, §2, §3, §4, §5, §6, §7, §8, §9, §10, §11, §12, §13, §14, §15, §16, §17, §18, §19, §20, §21, §22, §23
8. […]

For test [4], the target named is Histamine N-methyltransferase (Homo sapiens) (UniProt P50135). The settings on record: purified enzyme, MTase-Glo SAH luminescence; measured here: HNMT inhibition; at 40 µM; stronger effect = lower value.
Histamine N-methyltransferase (Homo sapiens), sequence (P50135 whole entry, looked up): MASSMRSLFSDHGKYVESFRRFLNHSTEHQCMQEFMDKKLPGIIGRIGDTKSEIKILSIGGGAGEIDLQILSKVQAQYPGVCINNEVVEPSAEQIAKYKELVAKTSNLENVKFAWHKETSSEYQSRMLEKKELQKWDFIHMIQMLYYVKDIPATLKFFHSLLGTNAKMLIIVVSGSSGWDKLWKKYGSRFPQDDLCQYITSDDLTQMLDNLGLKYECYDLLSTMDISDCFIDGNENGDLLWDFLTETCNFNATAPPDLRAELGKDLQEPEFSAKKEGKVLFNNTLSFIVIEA
Source text: as §1, §2, §3, §4, §5, §6, §7, §8, §9, §10, §11, §12, §13, §14, §15, §16, §17, §18, §19, §20, §21, §22, §23
8. […]

Test [5] concerns the target Nicotinamide N-methyltransferase (Homo sapiens) (UniProt P40261). The settings on record: purified enzyme, MTase-Glo SAH luminescence; measured here: NNMT inhibition; at 40 µM; stronger effect = lower value.
Source text: as §1, §2, §3, §4, §5, §6, §7, §8, §9, §10, §11, §12, §13, §14, §15, §16, §17, §18, §19, §20, §21, §22, §23
8. […]

Test [6] concerns the target Phenylethanolamine N-methyltransferase (Homo sapiens) (UniProt P11086). The settings on record: purified enzyme, MTase-Glo SAH luminescence; measured here: PNMT inhibition; at 40 µM; stronger effect = lower value.
Source text: as §1, §2, §3, §4, §5, §6, §7, §8, §9, §10, §11, §12, §13, §14, §15, §16, §17, §18, §19, §20, §21, §22, §23
8. […]
On the % scale 0 is the no-effect control and ±100 the full control effect.

Glycine N-methyltransferase (Homo sapiens), sequence (Q14749 whole entry, looked up): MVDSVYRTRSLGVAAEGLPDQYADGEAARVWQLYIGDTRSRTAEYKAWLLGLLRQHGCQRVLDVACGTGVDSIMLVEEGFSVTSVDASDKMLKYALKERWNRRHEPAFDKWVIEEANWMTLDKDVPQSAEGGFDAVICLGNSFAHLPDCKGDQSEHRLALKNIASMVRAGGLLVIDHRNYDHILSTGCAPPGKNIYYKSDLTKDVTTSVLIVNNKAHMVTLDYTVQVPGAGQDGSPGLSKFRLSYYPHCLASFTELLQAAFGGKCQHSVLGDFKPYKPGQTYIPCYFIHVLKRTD
Phenylethanolamine N-methyltransferase (Homo sapiens), sequence (P11086 whole entry, looked up): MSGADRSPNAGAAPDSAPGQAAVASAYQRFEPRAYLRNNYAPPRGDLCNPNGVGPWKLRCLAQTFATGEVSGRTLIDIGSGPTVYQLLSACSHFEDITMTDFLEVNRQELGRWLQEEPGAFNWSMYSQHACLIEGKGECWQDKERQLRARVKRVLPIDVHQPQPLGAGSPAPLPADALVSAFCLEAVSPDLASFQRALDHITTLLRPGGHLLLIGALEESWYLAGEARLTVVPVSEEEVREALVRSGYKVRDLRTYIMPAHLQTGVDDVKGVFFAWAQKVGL
Nicotinamide N-methyltransferase (Homo sapiens), sequence (P40261 whole entry, looked up): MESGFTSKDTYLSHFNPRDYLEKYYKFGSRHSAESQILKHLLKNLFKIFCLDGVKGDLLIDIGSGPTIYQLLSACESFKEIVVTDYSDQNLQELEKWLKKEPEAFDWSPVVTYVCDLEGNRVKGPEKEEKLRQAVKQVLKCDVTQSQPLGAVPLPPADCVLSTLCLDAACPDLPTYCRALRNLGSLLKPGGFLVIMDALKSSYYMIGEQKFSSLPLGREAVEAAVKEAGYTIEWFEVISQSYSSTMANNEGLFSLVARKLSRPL

For the compound `CC1CCCC(NC(=O)C2(C)Cn3c(cc4sccc43)C(=O)N2c2ccc(Cl)cc2)C1C` (configuration not stated), the activity change, negative = inhibition in test [1] is -1.19% (inactive); in test [2], -1.5%; in test [3], 2.58%; in test [4], -0.753%; in test [5] it was 2.89%; in test [6], -5.61%.
`COCC(=O)Nc1ncncc1-c1noc([C@@H]2CCCN2Cc2cc(OC)c(OC)c(OC)c2)n1`: the activity change, negative = inhibition is -16.9% (inactive) in test [1]; -9.35% in test [2]; -8.08% in test [3]; -8.93% in test [4]; -16.4% in test [5]; -12.8% in test [6].
For the compound `CCC[C@H]1CN(C(=O)c2ccc3c(c2)NC(=O)CN3)C[C@@H]1N`, the activity change, negative = inhibition in test [1] was -3.16% (inactive); in test [2], -3.38%; in test [3], -8.81%; in test [4], -2.88%; in test [5], -6.82%; in test [6] it was -2.87%.
As to `Cc1ccc(Cn2c(=O)c3ccccc3n3c(CCC(=O)NCc4ccc5c(c4)OCO5)nnc23)cc1`, the activity change, negative = inhibition in test [1] was -5.97% (inactive); in test [2], -13.5%; in test [3] it was 2.22%; in test [4], -2.65%; in test [5], -2.38%; in test [6] it was -7.16%.
`CCCn1c(=O)c2cc(Cl)ccc2n2c(SCC(=O)Nc3ccc(Cl)cc3)nnc12`: the activity change, negative = inhibition was -0.206% (inactive) in test [1]; -6.08% in test [2]; 4.35% in test [3]; 1.24% in test [4]; -3.29% in test [5]; 1.76% in test [6].
Take `COc1cccc(-c2nnc3n(CCc4ccccc4)c(=O)c4ccccc4n23)c1O`: the activity change, negative = inhibition in test [1] is 0.892% (inactive); in test [2], -4.84%; in test [3] it was 0.066%; in test [4] it was 2.53%; in test [5], -3.08%; in test [6] it was 0.274%.
For the compound `COc1ccccc1N1CCN(C(=O)C[C@@H]2C[C@@H](C(C)C)[C@H](CO)C=C2C)CC1`, the activity change, negative = inhibition in test [1] was -4.58% (inactive); in test [2] it was -5.78%; in test [3], -7.59%; in test [4], -2.03%; in test [5], -11.8%; in test [6] it was 3.34%.
Turning to `COc1cc2c(cc1O)NC(=O)CC2c1cn[nH]c1-c1cc(C)ccc1C` (configuration not stated), the activity change, negative = inhibition was -43% (active) in test [1]; -48.4% in test [2]; -38.7% in test [3]; -60.8% in test [4]; -38.3% in test [5]; -13.5% in test [6].
As for `Cc1cccc(CSc2nnc3n(CC(C)C)c(=O)c4ccccc4n23)c1`, the activity change, negative = inhibition in test [1] was 2.1% (inactive); in test [2] it was -7.23%; in test [3], 0.416%; in test [4], 3.69%; in test [5] it was -10.9%; in test [6] it was 4.42%.
On to `CCCN1C(=O)c2cc(C(=O)N3CCC(C)CC3)nn2CC1(C)C(=O)NC1CCCC1` (configuration not stated), for which the activity change, negative = inhibition in test [1] is -0.787% (inactive); in test [2], -3.38%; in test [3], 3.26%; in test [4], 4.03%; in test [5] it was -4.98%; in test [6], -1.07%.
`COCCCn1c(=O)[nH]c2cccnc21`: the activity change, negative = inhibition in test [1] was -9.36% (inactive); in test [2] it was -5.17%; in test [3], -6.2%; in test [4] it was -1.12%; in test [5], -14.7%; in test [6], 9.39%.
As for `Cc1ccc(C)c(Cn2nc3n(C)c(=O)c4ccc(C(=O)NC5CCCCC5)cc4n3c2=O)c1`, the activity change, negative = inhibition in test [1] is 4.71% (inactive); in test [2] it was -4.89%; in test [3], 0.055%; in test [4], 2.18%; in test [5] it was 5.92%; in test [6], 6.36%.

Values taken from PubChem BioAssay AID1745853 (National Center for Advancing Translational Sciences (NCATS), 2022).
